According to PubChem BioAssay (EPA / NIEHS):
Inconclusive results are not listed. Activity calls are given as the source filed them. The calls were made as follows: active = hit-call score of the fitted dose curve at least 0.9, where 1 is the maximum; inconclusive = response in the unintended direction; inactive = score below 0.9.

What follows are molecules tested on ABC Transporter (ABCB1), ABCB1 (gene 5243) (assay: CLD_ABCB1_48hr: CellzDirect (CLD) Gene Expression Assay for ABC Transporter (ABCB1) at 48 hours (AID 2283695);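 as to AC50: potency for induction meaning increase of mRNA over DMSO vehicle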).
Experimental: CLD_48hr is a cell-based, multiplexed-readout assay that uses hepatocyte, a human liver primary cell, with measurements taken at 48 hours after chemical dosing in a 96-well plate.CLD_ABCB1_48hr is one of 16 assay component(s) measured or calculated from the CLD_48hr assay. It is designed to make measurements of mRNA induction, a form of inducible reporter, as detected with chemiluminescence signals by Quantitative Nuclease Protection Assay (qNPA) technology.Data from the assay component CLD_ABCB1_48hr was analyzed at the endpoint, CLD_ABCB1_48hr, in the positive analysis fitting direction relative to DMSO as the negative control and baseline of activity. Using a type of inducible reporter, gain-of-signal activity can be used to understand changes in the reporter gene as they relate to the gene ABCB1. Furthermore, this assay endpoint can be referred to as a primary readout. To generalize the intended target to other relatable targets, this assay endpoint is annotated to the transporter intended target family, where subfamily is ABC transporter.
Human hepatocyte cultures were treated daily for two consecutive days with fresh dosing solutions containing appropriate concentrations of the 320 ToxCast chemicals (chemical identities were blinded to CellzDirect and other ToxCast collaborators), vehicle control (0.2% DMSO), and positive control inducers as summarized in Table 1. Due to the large number of treatment groups and chemicals examined, the ToxCast chemicals were divided into two groups (spanning two independent cultures of hepatocytes from separate donor preparations (Hu778: ToxCast plates 1 and 2; Hu776: ToxCast plates 3 and 4). Each preparation of human hepatocyte cultures was treated with respective vehicle control, medium only control, set of six positive controls/reference chemicals for the five hepatic receptor pathways, and a subset of eight of the ToxCast chemicals (indoxacarb, pyrithiobac-sodium, norflurazon, cyhalofop-butyl, methomyl, thiram, acetochlor, and propiconazole). These replicate data, coupled with internal replicates designed within the blinded ToxCast chemical library, provided additional data to evaluate interindividual differences between hepatocyte preparations and their potential impact on chemical profiles.Cell morphology and integrity were evaluated using phase-contrast microscopy as an indicator of hepatocyte cell health (Tyson & Green, 1987). Cultures for each treatment group (i.e., media, vehicle [0.2% DMSO], positive control inducers [multiple concentrations], and the ToxCast chemicals [multiple concentrations]) were observed and cell morphology was assessed relative to vehicle control cultures at each harvest time point (0, 6, 24, or 48 h). […] Images were evaluated at the conclusion of the study to assess changes in cell integrity and account for the effects of chemical exposure on uncharacteristic changes in concentration-dependent gene expression profiles. The results from these determinations of apparent cytotoxicity were annotated (yes/no) alongside the corresponding qNPA data for reference.At the conclusion of each treatment period, hepatocyte cultures (96-well) were washed with 1 volume of HBSS, lysed by addition of 25 ul ArrayPlate lysis buffer (HTG, Tucson, AZ), and 70 ul/well of Denaturation Oil, denatured by incubation at 95C for 10 min, and frozen at approximately -70C until analysis by nuclease protection assay (qNPA) (Roberts et al., 2007). For qNPA analysis, cell lysates were thawed at 50C for approximately 30 min, qNPA probes were added, and samples were incubated at 95C for 10 min to begin the detection process by denaturing the target RNA, dissociating the duplexes and secondary structure hybridization. At the conclusion of the hybridization period, S1 nuclease reagent was added to each sample to digest all nonprotected nucleotides at 50C for 60-90 min. […]

Structure (SMILES) | outcome | AC50
Cc1c(F)c(F)c(COC(=O)C2C(/C=C(\Cl)C(F)(F)F)C2(C)C)c(F)c1F (stereo not given) | inactive | –
CCOc1cc(Oc2ccc(C(F)(F)F)cc2Cl)ccc1[N+](=O)[O-] | inactive | –
CCCCC(CC)COC(=O)c1ccccc1C(=O)OCC(CC)CCCC (stereo not given) | inactive | –
CCOC(=O)C(Cl)Cc1cc(-n2nc(C)n(C(F)F)c2=O)c(F)cc1Cl (stereo not given) | inactive | –
COc1nc(C)nc(NC(=O)NS(=O)(=O)c2ccccc2Cl)n1 | inactive | –
COc1cnc(OC)n2nc(NS(=O)(=O)c3c(OCC(F)F)cccc3C(F)(F)F)nc12 | inactive | –
N#Cc1cc(Br)c(O)c(Br)c1 | inactive | –
CS/C(C)=N/OC(=O)N(C)SN(C)C(=O)O/N=C(\C)SC | inactive | –
CCCC1COC(Cn2cncn2)(c2ccc(Cl)cc2Cl)O1 (stereo not given) | inactive | –
N#Cc1nn(-c2c(Cl)cc(C(F)(F)F)cc2Cl)c(N)c1S(=O)C(F)(F)F (stereo not given) | – | 4.65 µM (active)
CCCCNC(=O)n1c(NC(=O)OC)nc2ccccc21 | inactive | –
CC(C)(C)c1ccc(CSc2cnn(C(C)(C)C)c(=O)c2Cl)cc1 | inactive | –
CCON=C(CC)C1=C(O)CC(c2c(C)cc(C)cc2C)CC1=O (stereo not given) | inactive | –
COC(=O)N(OC)c1ccccc1COc1ccn(-c2ccc(Cl)cc2)n1 | inactive | –
CCNc1nc(Cl)nc(NC(C)C)n1 | inactive | –
CCCCOC(=O)c1ccccc1C(=O)OCCCC | inactive | –
CCCCNC(=O)OCC#CI | inactive | –
N#CC(CCc1ccc(Cl)cc1)(Cn1cncn1)c1ccccc1 (stereo not given) | inactive | –
COP(=S)(OC)Oc1nc(Cl)c(Cl)cc1Cl | inactive | –
COC(=O)C(C)Oc1ccc(Oc2ccc(Cl)cc2Cl)cc1 (stereo not given) | inactive | –

Structure (SMILES) | outcome | AC50
CCc1nn(C)c(C(=O)NCc2ccc(C(C)(C)C)cc2)c1Cl | inactive | –
OC(c1ccc(Cl)cc1)(c1cncnc1)c1ccccc1Cl (stereo not given) | – | 17.2 µM (active)
CNC(=O)ON=CC(C)(C)SC | inactive | –
CO/C=C(/C(=O)OC)c1ccccc1Oc1cc(Oc2ccccc2C#N)ncn1 | – | 30.2 µM (active)
CCCN(CCC)c1c([N+](=O)[O-])cc(S(N)(=O)=O)cc1[N+](=O)[O-] | inactive | –
O=C(O)COc1nc(Cl)c(Cl)cc1Cl | inactive | –
CC(C)Oc1cc(-n2nc(C(C)(C)C)oc2=O)c(Cl)cc1Cl | inactive | –
CCOC(=O)CC(SP(=S)(OC)OC)C(=O)OCC (stereo not given) | inactive | –
Fc1ccc(Oc2ccnc3cc(Cl)cc(Cl)c23)cc1 | inactive | –
COc1ccc(C(c2ccc(OC)cc2)C(Cl)(Cl)Cl)cc1 | inactive | –
C=CC1(C)OC(=O)N(c2cc(Cl)cc(Cl)c2)C1=O (stereo not given) | inactive | –
COC(=O)C=C(C)OP(=O)(OC)OC | inactive | –
CC(C)C1(C)N=C(c2nc3ccccc3cc2C(=O)O)NC1=O (stereo not given) | inactive | –
COC(=O)c1ccccc1C(=O)OC | inactive | –
C#CCOS(=O)OC1CCCCC1Oc1ccc(C(C)(C)C)cc1 (stereo not given) | inactive | –
C=CCC1=C(C)[C@@H](OC(=O)[C@@H]2[C@@H](C=C(C)C)C2(C)C)CC1=O | inactive | –
C=CCC1=C(C)C(OC(=O)C2C(C=C(C)C)C2(C)C)CC1=O (stereo not given) | inactive | –
CC1COC(Cn2cncn2)(c2ccc(Oc3ccc(Cl)cc3)cc2Cl)O1 (stereo not given) | inactive | –
Cc1cc(Cl)ccc1OCC(=O)O | inactive | –
COc1nc(C)nc(NC(=O)NS(=O)(=O)c2ccccc2CCC(F)(F)F)n1 | inactive | –
